Measured values taken from PubChem BioAssay (NCATS).
Results filed as inconclusive are left out. Calls of active or inactive are those of the source. Unless noted, calls follow the shape of the dose curve; as a rule, active = well fitted curve in the direction sought with a large enough effect; inconclusive = small, poorly fitted or top-dose-only effect, or another doubt; inactive = no such curve, though single readings can be large; an effect the other way counts as inactive or inconclusive.

Legend:
MKL-2 = test: qHTS assay to identify novel small-molecules to repurpose for Merkel cell carcinoma treatment (AID 1296009); conditions: MCC and control cell lines, CellTiter-Glo viability, 72 h; series mostly up to 46 µM; also: nearly all actives have a fitted effect of over 60% in size; as to activity change, negative = cytotoxicity: % is scaled to controls: 0 for no effect and ±100 for the full control effect
How it was run: (§1)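 Cell viability, measured as CellTiter-Glo luminescence, was normalized between DMSO and no-cell wells. The cells had been exposed to 8- or 11-point compound dilutions for 72 hr at 37 degree celsius.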

NIH3T3 = test: as above; conditions: MCC and control cell lines, CellTiter-Glo viability, 72 h; at 44.8 µM (top of the series) unless noted
How it was run: as §1

UISO = test: as above; conditions: MCC and control cell lines, CellTiter-Glo viability, 72 h; series mostly up to 46 µM
How it was run: as §1

WaGa = test: as above; conditions: MCC and control cell lines, CellTiter-Glo viability, 72 h; series mostly up to 46 µM
How it was run: as §1

C33A = test: Primary qHTS to identify gynecologic anti-cancer compounds using libraries of approved drugs and bioactive compounds (AID 1345084); conditions: Gynecologic cancer cell panel viability, ATPlite luminescence, 48 h; series mostly up to 57.5 µM; also: % is scaled to controls: 0 for no effect and ±100 for the full control effect; nearly all actives have a fitted effect of over 55% in size
How it was run: (§2)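 In this quantitative HTS, cell killing is estimated from loss of ATP-dependent luciferase light. Cells see five compound concentrations over a 48 h exposure.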

CAOV3 = test: as above; conditions: Gynecologic cancer cell panel viability, ATPlite luminescence, 48 h; series mostly up to 57.5 µM
How it was run: as §2

CASKI = test: as above; conditions: Gynecologic cancer cell panel viability, ATPlite luminescence, 48 h; series mostly up to 57.5 µM
How it was run: as §2

Es-2 = test: as above; conditions: Gynecologic cancer cell panel viability, ATPlite luminescence, 48 h; series mostly up to 57.5 µM
How it was run: as §2

HeLa = test: as above; conditions: Gynecologic cancer cell panel viability, ATPlite luminescence, 48 h; series mostly up to 57.5 µM
How it was run: as §2

Hek293T = test: as above; conditions: Gynecologic cancer cell panel viability, ATPlite luminescence, 48 h, control line for the selectivity index; series mostly up to 57.5 µM
How it was run: as §2

JEG-3 = test: as above; conditions: Gynecologic cancer cell panel viability, ATPlite luminescence, 48 h; series mostly up to 57.5 µM
How it was run: as §2

PA-1 = test: as above; conditions: Gynecologic cancer cell panel viability, ATPlite luminescence, 48 h; series mostly up to 57.5 µM
How it was run: as §2

Tov-21-G = test: as above; conditions: Gynecologic cancer cell panel viability, ATPlite luminescence, 48 h; series mostly up to 57.5 µM
How it was run: as §2

Tov112D = test: as above; conditions: Gynecologic cancer cell panel viability, ATPlite luminescence, 48 h; series mostly up to 57.5 µM
How it was run: as §2

[1] = Drug repurposing screens with cells derived from glioblastoma tumor samples (AID 1345199); conditions: GBM patient neurospheres viability, ATP luminescence, 48 h; also: nearly all actives have a fitted effect of over 40% in size; also: potency is read from the fitted curve at half-maximal effect; as to activity, negative = cell killing: % is scaled to controls: 0 for no effect and ±100 for the full control effect
How it was run: (§3)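 Primary testing used CD133+ neurospheres from four GBM patients, seven concentrations, 48 h exposure and ATP-based viability; confirmation added three slower-growing patient lines.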

astro = test: as above; conditions: viability, ATP luminescence, 48 h; series mostly up to 45.9 µM
How it was run: as §3

OV90 = test: Primary qHTS to identify gynecologic anti-cancer compounds using libraries of approved drugs and bioactive compounds (AID 1345084); conditions: Gynecologic cancer cell panel viability, ATPlite luminescence, 48 h; series mostly up to 57.5 µM; also: % is scaled to controls: 0 for no effect and ±100 for the full control effect; nearly all actives have a fitted effect of over 55% in size
How it was run: as §2

SKOV3 = test: as above; conditions: Gynecologic cancer cell panel viability, ATPlite luminescence, 48 h; series mostly up to 57.5 µM
How it was run: as §2

[2] = target: Nuclear receptor subfamily 1 group I member 2 (Rattus norvegicus) (UniProt Q9R1A7); test: qHTS assay for small molecule activators of the rat pregnane X receptor (rPXR) signaling pathway (AID 651751; call rule not given here; also: 0% is about no effect); conditions: rPXR reporter cells, luciferase (One-Glo), 24 h
[3] = at 45.9 µM (top of the series), tumour line B
[4] = at 45.9 µM (top of the series), tumour line D
[5] = at 46 µM (top of the series), tumour line A
[6] = at 46.1 µM (top of the series), tumour line C

Sequence of Nuclear receptor subfamily 1 group I member 2 (Rattus norvegicus) (Q9R1A7 whole entry, looked up): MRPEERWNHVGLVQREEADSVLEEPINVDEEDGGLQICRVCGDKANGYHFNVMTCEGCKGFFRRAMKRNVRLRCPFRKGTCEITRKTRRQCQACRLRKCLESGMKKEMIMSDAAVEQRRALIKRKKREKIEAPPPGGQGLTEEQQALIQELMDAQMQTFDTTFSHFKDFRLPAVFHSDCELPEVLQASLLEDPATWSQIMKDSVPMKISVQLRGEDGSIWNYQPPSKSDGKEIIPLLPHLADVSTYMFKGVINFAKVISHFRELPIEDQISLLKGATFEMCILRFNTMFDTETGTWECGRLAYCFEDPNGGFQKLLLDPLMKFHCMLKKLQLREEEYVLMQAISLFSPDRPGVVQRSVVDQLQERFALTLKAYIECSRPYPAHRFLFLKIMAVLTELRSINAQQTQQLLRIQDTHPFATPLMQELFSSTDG

CC1=NS(=O)(=O)c2cc(Cl)ccc2N1
inactive: Potency (MKL-2) | outcome (NIH3T3) | Potency (UISO) | Potency (WaGa) | Potency (C33A) | Potency (CAOV3) | Potency (CASKI) | Potency (Es-2) | Potency (HeLa) | Potency (Hek293T) | Potency (JEG-3) | Potency (PA-1) | Potency (Tov-21-G) | Potency (Tov112D) | activity, negative = cell killing [1, 3] -1.9% | activity, negative = cell killing [1, 4] 2.33% | activity, negative = cell killing [1, 5] -21.7% | activity, negative = cell killing [1, 6] 8.3% | Potency (astro)

CCCOc1ccccc1-c1nc2n[nH]nc2c(=O)[nH]1
inactive: Potency (MKL-2) | Potency (UISO) | Potency (WaGa) | Potency (C33A) | Potency (CAOV3) | Potency (CASKI) | Potency (Es-2) | Potency (HeLa) | Potency (Hek293T) | Potency (JEG-3) | Potency (OV90) | Potency (PA-1) | Potency (SKOV3) | Potency (Tov-21-G) | Potency (Tov112D) | activity, negative = cell killing [1, 3] -4.45% | activity, negative = cell killing [1, 4] -8.24% | activity, negative = cell killing [1, 5] -28% | activity, negative = cell killing [1, 6] -19%

CNC1(C)C2CCC(C2)C1(C)C (configuration not stated)
inactive: Potency (MKL-2) | outcome (NIH3T3) | Potency (UISO) | Potency (WaGa) | Potency (C33A) | Potency (CAOV3) | Potency (CASKI) | Potency (Es-2) | Potency (HeLa) | Potency (Hek293T) | Potency (JEG-3) | Potency (OV90) | Potency (PA-1) | Potency (Tov-21-G) | Potency (Tov112D) | activity, negative = cell killing [1, 3] 1.71% | activity, negative = cell killing [1, 4] 0.479% | activity, negative = cell killing [1, 6] 3.06% | Potency (astro)

NS(=O)(=O)c1cc2c(cc1Cl)NC(C1CC3C=CC1C3)NS2(=O)=O (configuration not stated)
inactive: Potency (MKL-2) | Potency (UISO) | Potency (WaGa) | Potency (C33A) | Potency (CAOV3) | Potency (CASKI) | Potency (Es-2) | Potency (HeLa) | Potency (Hek293T) | Potency (JEG-3) | Potency (OV90) | Potency (PA-1) | Potency (SKOV3) | Potency (Tov-21-G) | Potency (Tov112D) | activity, negative = cell killing [1, 3] 0.786% | activity, negative = cell killing [1, 4] 7.03% | activity, negative = cell killing [1, 5] -11.5% | activity, negative = cell killing [1, 6] -5.22% | Potency (astro)

O=C(O)CN(CCOCCOCCN(CC(=O)O)CC(=O)O)CC(=O)O
inactive: activity change, negative = cytotoxicity (MKL-2) 9.35% [at 0.597 µM] | activity change, negative = cytotoxicity (UISO) 21.4% [at 0.597 µM] | activity change, negative = cytotoxicity (WaGa) 12.3% [at 0.597 µM] | activity change, negative = cytotoxicity (C33A) 11.2% [at 0.462 µM] | activity change, negative = cytotoxicity (CAOV3) 7.4% [at 0.462 µM] | activity change, negative = cytotoxicity (CASKI) 2.67% [at 0.462 µM] | activity change, negative = cytotoxicity (Es-2) -1.06% [at 0.462 µM] | activity change, negative = cytotoxicity (HeLa) 11.5% [at 0.462 µM] | activity change, negative = cytotoxicity (Hek293T) -0.823% [at 0.462 µM] | activity change, negative = cytotoxicity (JEG-3) -5.11% [at 0.462 µM] | activity change, negative = cytotoxicity (OV90) 2.64% [at 0.462 µM] | activity change, negative = cytotoxicity (PA-1) -1.54% [at 0.462 µM] | activity change, negative = cytotoxicity (SKOV3) 17.7% [at 0.462 µM] | activity change, negative = cytotoxicity (Tov-21-G) 1.63% [at 0.462 µM] | activity change, negative = cytotoxicity (Tov112D) 6.01% [at 0.462 µM] | activity, negative = cell killing [1, 3] -21% | activity, negative = cell killing [1, 4] -7% | activity, negative = cell killing [1, 5] -22.8% | activity, negative = cell killing [1, 6] 4.28% | Potency (astro)

CN(C)C/C=C(/c1ccc(Br)cc1)c1cccnc1
inactive: Potency (MKL-2) | outcome (NIH3T3) | Potency (UISO) | Potency (WaGa) | Potency (C33A) | Potency (CAOV3) | Potency (CASKI) | Potency (HeLa) | Potency (Hek293T) | Potency (JEG-3) | Potency (OV90) | Potency (PA-1) | Potency (SKOV3) | Potency (Tov-21-G) | Potency (Tov112D) | activity, negative = cell killing [1, 3] -23% | Potency (astro)
active: Potency ([1]; tumour line A) 31.6 µM

CC(C(=O)O)c1ccc(CC2CCCC2=O)cc1 (configuration not stated)
inactive: Potency (MKL-2) | Potency (UISO) | Potency (WaGa) | Potency (C33A) | Potency (CAOV3) | Potency (CASKI) | Potency (Es-2) | Potency (HeLa) | Potency (Hek293T) | Potency (JEG-3) | Potency (OV90) | Potency (PA-1) | Potency (SKOV3) | Potency (Tov-21-G) | Potency (Tov112D) | activity, negative = cell killing [1, 3] -3.22% | activity, negative = cell killing [1, 4] 4.21% | activity, negative = cell killing [1, 5] -18.9% | activity, negative = cell killing [1, 6] -19.4% | Potency (astro)

O=C(O)CCCCCCCC(=O)O
inactive: Potency (MKL-2) | outcome (NIH3T3) | Potency (UISO) | Potency (WaGa) | Potency (C33A) | Potency (CAOV3) | Potency (CASKI) | Potency (Es-2) | Potency (HeLa) | Potency (Hek293T) | Potency (JEG-3) | Potency (OV90) | Potency (PA-1) | Potency (SKOV3) | Potency (Tov-21-G) | Potency (Tov112D) | activity, negative = cell killing [1, 3] -8.57% | activity, negative = cell killing [1, 4] -5.03% | activity, negative = cell killing [1, 6] -6.63% | Potency (astro) | max response [2] -2.29%

CC(C)(Oc1ccc(CCNC(=O)c2ccc(Cl)cc2)cc1)C(=O)O
inactive: Potency (MKL-2) | outcome (NIH3T3) | Potency (UISO) | Potency (WaGa) | Potency (C33A) | Potency (CAOV3) | Potency (CASKI) | Potency (Es-2) | Potency (HeLa) | Potency (Hek293T) | Potency (JEG-3) | Potency (OV90) | Potency (PA-1) | Potency (SKOV3) | Potency (Tov-21-G) | Potency (Tov112D) | activity, negative = cell killing ([1]; at 20 µM (top of the series), tumour line C) 15.6% | activity, negative = cell killing ([1]; at 21.2 µM (top of the series), tumour line B) -6.51% | activity, negative = cell killing ([1]; at 21.2 µM (top of the series), tumour line D) 0.604% | activity, negative = cell killing ([1]; at 21.3 µM (top of the series), tumour line A) -25.9% | Potency (astro) | max response [2] -5.47%

Cc1ccc(Cl)c(Nc2ccccc2C(=O)O)c1Cl
inactive: Potency (MKL-2) | Potency (UISO) | Potency (WaGa) | Potency (C33A) | Potency (CAOV3) | Potency (CASKI) | Potency (Es-2) | Potency (HeLa) | Potency (Hek293T) | Potency (JEG-3) | Potency (OV90) | Potency (PA-1) | Potency (SKOV3) | Potency (Tov-21-G) | Potency (Tov112D) | activity, negative = cell killing [1, 3] -5.7% | activity, negative = cell killing [1, 4] -0.35% | activity, negative = cell killing [1, 5] -28.2% | activity, negative = cell killing [1, 6] -24.9%
